VDR inhibitor: blocks the human vitamin D receptor | P11473 | Potency, µM, for the others: max response, negative = inhibition, actives largely listed as inhibitors | 0.93% of 400,000 active | VDR-SRC2-3 peptide fluorescence polarization, 2 h; further: potency means the concentration at half of the fitted maximal effect; on the % scale 0 is the no-effect control and ±100 the full control effect
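Compounds are added to VDR with labelled SRC2-3 coactivator peptide and held 2 h at room temperature. Inhibition of the VDR–peptide interaction is then read as a change in fluorescence polarization.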
PLK1 PBD block: inhibitors of human PLK1 polo-box domain binding; Plk1 PBD binding of FITC phosphopeptide, fluorescence polarization; Potency, µM, for inactives: max response, negative = inhibition, hits mostly inhibitors; 2.8% of 360,000 active; AID 720504; further: potency means the concentration at half of the fitted maximal effect; series mostly up to about 57 µM; on the % scale 0 is the no-effect control and ±100 the full control effect; nearly all actives have a fitted effect of over 65% in size
Target sequence (P53350 whole entry, looked up, the tested form may be a part): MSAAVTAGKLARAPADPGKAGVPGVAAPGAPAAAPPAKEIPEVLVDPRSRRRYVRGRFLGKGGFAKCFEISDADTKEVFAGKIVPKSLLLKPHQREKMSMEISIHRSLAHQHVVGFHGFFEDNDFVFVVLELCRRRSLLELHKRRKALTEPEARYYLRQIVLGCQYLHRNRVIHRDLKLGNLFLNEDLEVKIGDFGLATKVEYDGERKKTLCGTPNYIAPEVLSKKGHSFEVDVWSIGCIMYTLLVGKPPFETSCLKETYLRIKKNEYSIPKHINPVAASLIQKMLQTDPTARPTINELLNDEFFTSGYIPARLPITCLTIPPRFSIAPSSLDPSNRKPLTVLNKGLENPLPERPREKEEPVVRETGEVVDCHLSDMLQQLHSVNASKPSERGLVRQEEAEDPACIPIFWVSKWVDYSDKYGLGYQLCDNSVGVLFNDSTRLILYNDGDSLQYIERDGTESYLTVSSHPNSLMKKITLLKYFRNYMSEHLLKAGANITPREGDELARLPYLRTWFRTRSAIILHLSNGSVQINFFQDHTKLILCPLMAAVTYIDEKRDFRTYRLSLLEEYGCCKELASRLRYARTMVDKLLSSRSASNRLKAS
TSHR antagonist: blocks TSH signaling through the human TSH receptor; TSHR-expressing cells, TSH-stimulated cAMP HTRF, 2 h; active compounds read low; activity change, negative = inhibition, % at 11.5 µM; 0.2% of 330,000 active;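 active means activity change below a set negative limit, meaning inhibition stronger than a set level, cut at about -70% in these data; inconclusive means activity change between two set negative limits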; further: on the % scale 0 is the no-effect control and ±100 the full control effect
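Antagonism was scored as loss of TSH-driven cAMP in TSHR cells, stimulated with 4nM TSH (EC80) for 2 hours at 37 deg C and detected by homogeneous HTRF competition immunoassay.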
uPA surface inh: cell surface uPA generation inhibition; Potency, µM (top dose mostly 38.3 µM), inactives show at the highest dose activity change, negative = inhibition, most hits filed as inhibitors; 0.31% of 330,000 active; cell surface uPA generation assay, qHTS; active means well fitted inhibition curve with a large enough effect; inconclusive means small, poorly fitted or top-dose-only effect; inactive means no such curve, though single readings can be large or run the other way; tested in mouse RAW 264.7 cells; further: potency means the concentration at half of the fitted maximal effect; on the % scale 0 is the no-effect control and ±100 the full control effect; nearly all actives have a fitted effect of over 55% in size
PTAP TSG101 blk: blocks PTAP/TSG101 interaction to inhibit HIV-1 budding; Q99816; Fluorescence polarization, FITC-PTAP peptide / Tsg101 binding; Potency, µM (doses to about 115 µM), for inactives: top-dose activity change, negative = inhibition, most hits filed as inhibitors; 340,000 tested, under 10 active; active means well fitted inhibition curve with a large enough effect in the main read-out, with a control signal flat, not every such curve was filed as active; inconclusive means small, poorly fitted or top-dose-only effect, or effect the other way, or a change in a side signal; inactive means no such curve, though single readings can be large or run the other way; further: potency means the concentration at half of the fitted maximal effect; % of control where 0% means no effect
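FP read-out: FITC-PTAP peptide, 50 nM final, binding Tsg101 binding domain, 10 uM final; 20 min, r.t.; 10 mM HEPES pH 7.5, 0.15 M NaCl, 0.01% Tween 20, 3 mM EDTA, 0.1 mM TCEP.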
* = called active by the depositor; ? = inconclusive; . = no result shown. Shown are actives, neighbours in structure and some others; about 3.1% of the full set was active somewhere. Unless noted, the call rests on the fitted dose curve; in most records, active means well fitted curve in the direction sought with a large enough effect; inconclusive means small, poorly fitted or top-dose-only effect, or another doubt; inactive means no such curve, though single readings can be large; an effect the other way counts as inactive or inconclusive.

SMILES | VDR inhibitor | PLK1 PBD block | TSHR antagonist | uPA surface inh | PTAP TSG101 blk
O=C(Nc1ccccc1N1CCCCC1)c1ccc(-c2ccc(Cl)cc2)o1 | -18% | 27µM* | -11 | -13% | -2%
Cc1nc2ccc(Cl)cn2c1[N+](=O)[O-] | . | -4% | . | . | .
COCCN(C(=O)CCC(=O)Nc1nccs1)C(C(=O)NCCC(C)C)c1ccc(OC)cc1 (stereo not drawn) | -1% | -1% | 6 | -3% | -3%
Cc1ccc(C(NC(=O)N2CCOCC2)C(Cl)(Cl)Cl)cc1F (stereo not drawn) | -6% | 27µM* | -5 | 8% | -2%
COc1ccc(Sc2nc(-c3ccccc3)ncc2C(=O)O)cc1 | -4% | ? | -4 | -5% | 1%
CCCC1O[C@@H]2CC3C4CCC5=CC(=O)C=C[C@]5(C)C4C(OC(C)=O)C[C@]3(C)[C@]2(C(=O)COC(C)=O)O1 (stereo partly drawn) | ? | 19µM* | -6 | 2% | -11%
O=S(=O)(c1ccccc1)N1CCN(S(=O)(=O)c2ccccc2)c2ccccc21 | -11% | 1% | . | 1% | 5%
O=C(CCN1CCc2ccccc2C1)c1ccc2c(c1)OCCO2 | ? | 24µM* | -17 | -6% | 0%
COc1cccc(C(=O)c2cn(CC(=O)Nc3ccc4c(c3)OCCO4)c3nc(C)ccc3c2=O)c1 | -8% | . | . | . | .
O=C(Cc1ccc(Cl)cc1Cl)Nc1cccc(S(=O)(=O)Nc2ccccc2F)c1 | ? | 1.2µM* | 5 | -3% | 0%
CCCN(C(=O)c1coc(=O)c2ccccc12)c1ccccc1C | -18% | . | . | . | .
CC(=O)Nc1nc(-c2ccc(-c3ccccc3)cc2)cs1 | . | -1% | . | . | .
CCN1CCN(CC(=O)N2N=C(c3cccs3)CC2c2ccc(OC)c(OC)c2)C(=O)C1=O (stereo not drawn) | -23% | -8% | 3 | -1% | -8%
O=C(CCn1nnc2ccccc21)N1CCC(O)(c2cccc(F)c2)CC1 | ? | 27µM* | 16 | 4% | -4%
COCCNC(=S)N1CCN(c2nc(-c3ccc(Cl)cc3)cs2)CC1 | -13% | 24µM* | -8 | 3% | 0%
CCC(C)NC(=O)c1sc2nc(C)c(C(=O)Nc3ccc(C)cc3C)c(-c3ccc(NC(C)=O)cc3)c2c1N (stereo not drawn) | -7% | . | . | . | .
Cc1cc(C)c(S(=O)(=O)NCCc2csc3nc(-c4ccc(Cl)cc4)nn23)c(C)c1 | 2% | . | . | . | .
CNC(=S)NNc1ccccc1[N+](=O)[O-] | 71µM* | -21% | 5 | 3% | 1%
OCCCNc1cc(-c2ccnc(Nc3cccc(Cl)c3)n2)ccn1 | 13% | 0% | 9 | ? | -6%
Cc1ccc(S(=O)(=O)N2[C@@H](c3ccc(Cl)cc3)C(C(=O)O)=C[C@H]2CC2CCCC2)cc1 | -24% | 19µM* | -8 | -16% | -10%
C=CCn1c2ccccc2c(=O)c2cc(C#CC[C@@H](C)O)ccc21 | -16% | -20% | 10 | 4µM* | -6%
COc1ccc(C2NC(=O)C(C#N)=C(S)N2c2ccccc2)cc1OC (stereo not drawn) | 45µM* | -18% | -9 | -2% | -1%
Cc1cc(OC(=O)c2c(C)cc(OC(=O)c3c(C)cc(O)cc3O)cc2O)cc(O)c1C(=O)O | ? | 30µM* | . | -4% | -5%
CCCOC(=O)c1c(-c2ccc(OC)cc2)oc2ccc(-c3ccc(OC)nc3)cc12 | -29% | 38µM* | -9 | 5% | -7%
CCc1nc2ccccc2n1CC(O)COCC1CC=CCC1 (stereo not drawn) | -3% | -10% | -15 | 9% | -4%
SMILES | VDR inhibitor | PLK1 PBD block | TSHR antagonist | uPA surface inh | PTAP TSG101 blk
CC(C)(c1ccc(O)cc1)c1ccc(O)c(C(=O)O)c1 | . | -6% | . | . | .
O=C(COC(=O)COc1ccccc1F)Nc1ccc(Cl)cn1 | 17% | 0% | 2 | 1% | -7%
CC(=O)c1ccc(S(=O)(=O)N2CCn3cccc3C2c2ccc(C)cc2)cc1 (stereo not drawn) | 2% | . | . | . | .
COCCCN1C(=O)C(CC(=O)NCc2ccco2)CC(C(=O)N(C)C)=C1C (stereo not drawn) | . | -5% | . | . | .
Cc1cc(F)ccc1NC(=O)CCc1c(C)nn(-c2ccc(N3CCCCC3)nn2)c1C | -28% | 21µM* | -18 | 4% | 1%
COc1cc(-c2nc(Cn3nnc(C(=O)Nc4ccccc4)c3C)c(C)o2)cc(OC)c1OC | -18% | . | . | . | .
Cc1ccc(NC(=O)CN2C(=O)N/C(=C/c3ccc(C)o3)C2=O)cc1 | ? | 3% | -1 | -5% | 15%
O=c1c2ccccc2n(Cc2cccc(F)c2)c(=O)n1Cc1ccccc1Cl | -6% | . | . | . | .
COc1ccc(C2C(C(C)=O)=C(C)N=c3s/c(=C/c4ccc5c(c4)OCO5)c(=O)n32)cc1 (stereo not drawn) | . | . | 9 | . | .
O=S(=O)(Cc1ccccc1)N=Nc1c(O)[nH]c2ccc(Br)cc12 | 79µM* | ? | -4 | 3% | 0%
CCCCCCCCCCCCCCC(C(=O)O)C(O)(CC(=O)OC)C(=O)O (stereo not drawn) | 22µM* | . | . | . | .

Compound activity as filed in PubChem BioAssay.
